These results are taken from PubChem BioAssay.

The source made the active and inactive calls.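 The calls were made as follows, unless noted: active = z-score of at least 1.8 in each of two replicates, scored against plate mean and spread of sample wells; inactive = the rest.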

Experiment [1] is described as follows: survival rescue of mitochondrial mutant cells in low glucose, primary screen, MELAS cybrids, Rieske KO mouse fibroblasts, CellTiter-Glo (AID 1508586;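 active = mean z-score across replicates of 1.96 or higher in either the MELAS or the Rieske mutant cell line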;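 also: test concentration not given here; z relative to plate mean and SD of compound and empty wells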). In general terms: ATP-based viability assays read luminescence as a measure of living cells.
Experiment [2] is described as follows: viability rescue of complex I mutant cybrids, primary screen, cell-based, galactose medium, ATP luminescence (AID 1645843).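 Also: positive z means more ATP and so rescue of galactose-driven cybrid death.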 The following applies: complex I mutant cybrid cells, 72 h, stronger effect = higher value.
The mark [3] stands for this setting: MELAS cybrid survival, CellTiter-Glo 48 h, stronger effect = higher value.
Setting [4] is: Rieske KO mouse fibroblast survival, CellTiter-Glo 72 h.

As to `CC(C)Cn1nc(C(=O)N2CCCC2)c2c1CCC(NCCc1cccs1)C2` (stereo unspecified), the z-score in experiment [1] (setting [3]) was -0.0921 (inactive); in experiment [1] (setting [4]) it was -0.284; in experiment [2] it was 0.555 (inactive).
For `CN1CCCc2cc(C(=O)N3CC(=O)N(Cc4ccccc4)CC(OCc4ccccn4)C3)ccc21` (stereo unspecified), the z-score was -0.626 (inactive) in experiment [1] (setting [3]), -0.731 in experiment [1] (setting [4]) and 0.21 (inactive) in experiment [2].
The matching figures for `COc1ccc(-c2[nH]ncc2CN2CCC3(CC2)C(=O)N(C(C)C)C(=O)N3CCC(C)C)cc1`: 0.0083 (inactive), -0.0351 and 0.975 (inactive).
The matching figures for `Cc1cc(-c2cc3c(n(Cc4cccnc4)c2=O)CCN(C(=O)C2Cc4ccccc4O2)C3)ccc1F` (stereo unspecified): -0.406 (inactive), 1.95 and -0.785 (inactive).
Consider `Cc1ccc(-c2cc(C(=O)N3CCSCC3)cc(S(=O)(=O)N3CCOCC3)c2)s1`, for which the z-score in experiment [1] (setting [3]) was -0.321 (inactive); in experiment [1] (setting [4]), -0.0192; in experiment [2], 0.905 (inactive).
As for `COCCN1C(=O)N(C2Cc3ccccc3C2)C(=O)C12CCN(Cc1cnn(C)c1C)CC2`, the figures for the z-score in experiment [1] (setting [3]), in experiment [1] (setting [4]) and in experiment [2] were -0.225 (inactive), -0.00202 and 1.21 (inactive), respectively.
The matching figures for `COc1cccc(COC2CN(Cc3ccccn3)C(=O)CN(C(=O)c3ccc(C)s3)C2)c1` (stereo unspecified): -0.406 (inactive), 0.0344 and 0.91 (inactive).
The like results for `COc1ccc(C[C@@H]2NC(=O)[C@H]3CN(C(=O)Oc4ccc(Cl)cc4)CCN3C2=O)cc1` were, in that order, -0.205 (inactive), 0.551 and -1.58 (inactive).
The matching figures for `CC(C)[C@@H]1NC(=O)[C@@H]2C[C@H](NC(=O)OCc3ccccc3)CN2C1=O`: -0.138 (inactive), -0.152 and -1.16 (inactive).
With `Cc1ccnn1CCC(=O)N1CC(=O)N(CC(C)C)CC(OCc2ccccn2)C1` (stereo unspecified), the z-score was -0.157 (inactive) in experiment [1] (setting [3]), -0.668 in experiment [1] (setting [4]) and 0.98 (inactive) in experiment [2].
As to `CC(C)CCN1C(=O)N(C(C)C)C(=O)C12CCN(Cc1ccc(CN3CCCCC3)s1)CC2`, the z-score is -0.0425 (inactive) in experiment [1] (setting [3]), -0.0124 in experiment [1] (setting [4]) and 1.27 (inactive) in experiment [2].
The matching figures for `CCCCNC(=O)[C@@H]1C[C@H](CN2CCOCC2)CN(Cc2ccc(OC)c(OC)c2)C1`: -0.184 (inactive), 0.521 and 1.15 (inactive).
The matching figures for `COCC(=O)Nc1c(C(=O)OC)n(C)c2ncc(NCc3cnn(C)c3C)cc12`: -0.241 (inactive), -0.209 and -0.64 (inactive).
The matching figures for `CC(C)CN1CC(OCc2cccc(F)c2)CN(C(=O)c2cccc(N3CCNC3=O)c2)CC1=O` (stereo unspecified): -0.284 (inactive), -0.354 and 0.795 (inactive).
For the compound `CC(C)CN1C[C@@H](CN2CCOCC2)C[C@@H](C(=O)N2CCCC2)C1`, the z-score in experiment [1] (setting [3]) was -0.0982 (inactive); in experiment [1] (setting [4]), -0.607; in experiment [2], -0.485 (inactive).
With `CCc1nc(CNc2cc(C(=O)N[C@H](C)c3ccc(OC)cc3)cc(S(=O)(=O)N(C)C)c2)c(C)[nH]1`, the z-score in experiment [1] (setting [3]) was -0.507 (inactive); in experiment [1] (setting [4]), -0.167; in experiment [2] it was 0.08 (inactive).
The like results for `CCCn1nc(C(=O)N2CCCCC2)c2c1CCC(NCc1cccnc1)C2` (stereo unspecified) were, in that order, -0.0243 (inactive), -0.185 and -1.06 (inactive).
The matching figures for `O=C(NCc1ccccn1)c1cc(NCC2CC2)cc(S(=O)(=O)N2CCCC2)c1`: -0.201 (inactive), -0.67 and 0.59 (inactive).
The like results for `Cn1c2c(cc(-c3ccc(OC(F)(F)F)cc3)c1=O)CN(C(=O)C1CC(=O)c3ccccc31)CC2` (stereo unspecified) were, in that order, 0.0877 (inactive), 0.643 and 0.305 (inactive).
As to `CCCCNC(=O)[C@@H]1C[C@H](CN2CCOCC2)CN(Cc2ccccc2)C1`, the z-score in experiment [1] (setting [3]) is -0.071 (inactive); in experiment [1] (setting [4]) it was -0.282; in experiment [2], -0.205 (inactive).
Turning to `CCN(CC)CCNC(=O)c1cc(-c2cc(C)cs2)cc(S(=O)(=O)N2CCOCC2)c1`, the z-score in experiment [1] (setting [3]) is -0.44 (inactive); in experiment [1] (setting [4]) it was -0.00741; in experiment [2], 1.25 (inactive).
Turning to `CC(C)C[C@H]1C(=O)N2CCN(Cc3cccc4ncccc34)C[C@@H]2C(=O)N1C`, the figures for the z-score in experiment [1] (setting [3]), in experiment [1] (setting [4]) and in experiment [2] were -0.521 (inactive), -0.107 and -0.23 (inactive), respectively.
For the compound `COC(=O)c1c(NC(=O)C2CCCO2)c2cc(NCc3ccccn3)cnc2n1CCc1ccccc1` (stereo unspecified), the z-score in experiment [1] (setting [3]) is -0.44 (inactive); in experiment [1] (setting [4]), -0.0393; in experiment [2], -0.87 (inactive).
Regarding `Cc1ccc2c(CC(=O)N3CC(=O)N(CC(C)C)CC(OCc4ccccn4)C3)cc(=O)oc2c1` (stereo unspecified), the z-score was -0.0739 (inactive) in experiment [1] (setting [3]), 0.0342 in experiment [1] (setting [4]) and 0.435 (inactive) in experiment [2].
The matching figures for `COc1cccc(-c2cc3c(n(Cc4ccccn4)c2=O)CCN(C(=O)c2csc(C)n2)C3)c1`: -0.876, 3.95 and -0.495 (inactive).
For `CC(C)NS(=O)(=O)c1cc(NCc2cnn(C)c2)cc(C(=O)NCc2cn3ccccc3n2)c1`, the values for the z-score in experiment [1] (setting [3]), in experiment [1] (setting [4]) and in experiment [2] were -0.615 (inactive), -0.511 and 1.27 (inactive), respectively.
The matching figures for `O=C1N[C@@H](COCc2ccccc2)C(=O)N2C[C@@H](NCc3cnn(-c4cccc(F)c4)c3)C[C@@H]12`: 1.94 (inactive), -0.436 and -0.845 (inactive).
The matching figures for `COCC(=O)Nc1c(C(=O)OC)n(CCC(C)C)c2ncc(NC(C)CCn3cccn3)cc12` (stereo unspecified): 0.765, 4.41 and -0.21 (inactive).
`C=CCn1nc(C(=O)N2CCCC2)c2c1CCC(NCc1ccccc1OC(F)(F)F)C2` (stereo unspecified): the z-score is 0.124 (inactive) in experiment [1] (setting [3]), 0.327 in experiment [1] (setting [4]) and -0.3 (inactive) in experiment [2].
The like results for `Cc1ccc(C(C)CCN2CCc3c(c(C(=O)N4CCC(O)CC4)nn3CCc3ccccc3)C2)o1` (stereo unspecified) were, in that order, -0.676 (inactive), -0.539 and 0.6 (inactive).
As to `Cc1ncsc1CCn1nc(C(=O)NC2CC2)c2c1CCN(C(=O)C1Cc3ccccc3O1)C2` (stereo unspecified), the z-score is -0.25 in experiment [1] (setting [3]), 4.81 in experiment [1] (setting [4]) and -0.18 (inactive) in experiment [2].
The like results for `Cc1cnc(CNC(=O)c2cc(-c3ccccc3)cc(S(=O)(=O)N3CCN(C)CC3)c2)cn1` were, in that order, 0.213 (inactive), -0.355 and -0.045 (inactive).
The matching figures for `Cc1csc(-c2cc(C(=O)NCCC3CCCN3C)cc(S(=O)(=O)N3CCOCC3)c2)c1` (stereo unspecified): 4.59 (active), -0.54 and -1.3 (inactive).
The like results for `COc1ccccc1CNC1CCc2c(c(C(=O)N3CCc4ccccc4C3)nn2C)C1` (stereo unspecified) were, in that order, -0.107 (inactive), -0.0135 and 0.07 (inactive).
Regarding `CC(C)CCN1C(=O)N(CC(N)=O)C(=O)C12CCN(Cc1nc3ccccc3s1)CC2`, the z-score was -0.288 (inactive) in experiment [1] (setting [3]), -0.574 in experiment [1] (setting [4]) and 0.225 (inactive) in experiment [2].
The matching figures for `CC(C)CNC(=O)[C@@H]1C[C@H](CN2CCOCC2)CN(Cc2ccncc2)C1`: -0.456 (inactive), -0.738 and -0.6 (inactive).
The matching figures for `CCOC(=O)c1nn(CCc2ccc(OC)cc2)c2c1CN(Cc1cccn1-c1ccccn1)CC2`: -0.341 (inactive), 0.052 and -1.34 (inactive).
The like results for `O=C(c1nn(Cc2ccccn2)c2c1CN(C/C=C/c1ccco1)CC2)N1CCc2ccccc2C1` were, in that order, -0.442 (inactive), -0.213 and -0.345 (inactive).
For the compound `Cc1ncc(CNc2cc(C(=O)Nc3cccc(N(C)C)c3)cc(S(=O)(=O)N3CCCC3)c2)[nH]1`, the z-score is -0.563 (inactive) in experiment [1] (setting [3]), -0.237 in experiment [1] (setting [4]) and 0.295 (inactive) in experiment [2].
The like results for `O=C1N[C@@H](CSCc2ccccc2)C(=O)N2CCN(C(=O)Oc3ccccc3)C[C@H]12` were, in that order, 1.38 (inactive), -0.171 and -1.57 (inactive).
On to `O=C(Cn1cnc2ccccc21)N1CCc2c(cc(-c3cccc(Cl)c3)c(=O)n2CC2CC2)C1`, for which the z-score in experiment [1] (setting [3]) is 0.334 (inactive); in experiment [1] (setting [4]) it was -0.586; in experiment [2] it was -0.315 (inactive).
Take `C[C@@H](OCc1ccccc1)[C@@H]1NC(=O)[C@H]2CN(C(=O)Oc3ccccc3)CCN2C1=O`: the z-score in experiment [1] (setting [3]) was -0.153 (inactive); in experiment [1] (setting [4]) it was -0.114; in experiment [2], -1.46 (inactive).
The like results for `Cc1ccc(C(C)CCN2CCC3(CC2)C(=O)N(C(C)C)C(=O)N3CCC(C)C)o1` (stereo unspecified) were, in that order, -0.199 (inactive), -0.496 and 0.91 (inactive).
The like results for `CC(C)NS(=O)(=O)c1cc(NC2CCCCC2)cc(C(=O)NC2Cc3ccccc3C2)c1` were, in that order, -0.22 (inactive), -0.431 and -0.045 (inactive).
The matching figures for `CC(C)CNC(=O)[C@@H]1C[C@H](CN2CCOCC2)CN(Cc2ccc(O)cc2)C1`: -0.104 (inactive), -0.186 and -0.31 (inactive).
For `CC(C)CNC(=O)[C@@H]1C[C@H](CN2CCOCC2)CN(Cc2ccccc2)C1`, the z-score was 0.428 (inactive) in experiment [1] (setting [3]), 0.562 in experiment [1] (setting [4]) and 0.12 (inactive) in experiment [2].
The like results for `COc1ccc(CCNC2CCc3c(c(C(=O)N(C)C)nn3CC3CCCCC3)C2)cc1` (stereo unspecified) were, in that order, -0.342 (inactive), 0.349 and -1.19 (inactive).
For `COC(=O)CCN1CC(OCc2cccc(OC)c2)CN(C(=O)CCc2cccs2)CC1=O` (stereo unspecified), the z-score in experiment [1] (setting [3]) was -0.467 (inactive); in experiment [1] (setting [4]), -0.256; in experiment [2], 0.52 (inactive).
Turning to `Cc1ccccc1CN[C@H]1C[C@H]2C(=O)N[C@@H]([C@@H](C)O)C(=O)N2C1`, the z-score in experiment [1] (setting [3]) was 0.0812 (inactive); in experiment [1] (setting [4]), -0.372; in experiment [2], 0.715 (inactive).
For `CC(C)CN1CC(OCc2cccc(F)c2)CN(Cc2cccn2-c2ncccn2)CC1=O` (stereo unspecified), the figures for the z-score in experiment [1] (setting [3]), in experiment [1] (setting [4]) and in experiment [2] were -0.291 (inactive), -0.624 and 0.085 (inactive), respectively.
The matching figures for `Cc1csc(-c2cc(C(=O)NCCCN3CCOCC3)cc(S(=O)(=O)N3CCOCC3)c2)c1`: -0.167 (inactive), 0.151 and 2.09 (inactive).
The like results for `CC(=O)c1cccc(-c2cc3c(n(C)c2=O)CCN(C(=O)c2ccc4[nH]c5c(c4c2)CCCC5)C3)c1` were, in that order, -0.0854 (inactive), -0.491 and -1.45 (inactive).
